# G9a block: G9a (human) methyltransferase inhibition. Q96KQ7. G9a H3K9 monomethylation, AlphaScreen, 2 h. Potency, µM (top dose mostly 102 µM), inactives show at the highest dose activity, negative = inhibition, actives largely listed as inhibitors. 8.8% of 350,000 active; note: potency is the fitted concentration of half-maximal effect; % is set by controls: 0 for no effect and ±100 for the full control effect; nearly all actives have a fitted effect of over 75% in size
# Target sequence (Q96KQ7 913-1193 limits assumed): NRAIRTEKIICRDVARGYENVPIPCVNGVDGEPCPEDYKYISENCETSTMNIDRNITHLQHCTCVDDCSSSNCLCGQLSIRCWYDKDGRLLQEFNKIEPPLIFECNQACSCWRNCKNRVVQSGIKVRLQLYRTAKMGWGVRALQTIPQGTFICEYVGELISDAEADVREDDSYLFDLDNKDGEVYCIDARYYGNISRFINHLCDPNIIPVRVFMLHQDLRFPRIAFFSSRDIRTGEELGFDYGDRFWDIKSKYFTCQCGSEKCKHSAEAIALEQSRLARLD
#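 G9a (20 nM) was preincubated 15 min with compound, then reacted 2 h at room temperature with 500 nM biotin-H3K9 peptide and 20 µM SAM. Monomethyl-H3K9 detected by AlphaScreen using anti-H3K9me1 antibody.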
# PLK1 PBD inh: blocks phosphopeptide binding to human PLK1 polo-box domain. Plk1 PBD binding of FITC phosphopeptide, fluorescence polarization. Potency, µM, without a hit: max response, negative = inhibition, hits mostly inhibitors. 2.8% of 360,000 active; note: potency is the fitted concentration of half-maximal effect; series mostly up to about 57 µM; % is set by controls: 0 for no effect and ±100 for the full control effect; nearly all actives have a fitted effect of over 65% in size
# BAZ2B block: BAZ2B (human) inhibition. AlphaScreen BAZ2B-H3K14Ac peptide displacement. Potency, µM (highest dose often 114 µM), for the others: at the highest dose activity change, negative = inhibition, actives largely listed as inhibitors. 4.4% of 360,000 active; note: potency is the fitted concentration of half-maximal effect; % is set by controls: 0 for no effect and ±100 for the full control effect; nearly all actives have a fitted effect of over 60% in size
#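 BAZ2B (50 nM) with biotin-H3(5-23)K14Ac peptide (50 nM) in PBS pH 7.4, 0.01% Tween-20, preformed 30 min, then compound 30 min at room temperature; top concentration 110uM. AlphaScreen streptavidin donor/nickel chelate acceptor beads (10 ug/mL final), 20 min dark, signal read.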
# JMJD2A Tudor: JMJD2A Tudor domain (human) inhibition. AlphaScreen JMJD2A-Tudor / H3K4me3 peptide binding. AID 504339. 4.4% of 390,000 active. O75164. Potency, µM (top dose mostly 114 µM), for the others: top-dose activity change, negative = inhibition, actives largely listed as inhibitors; note: potency is the fitted concentration of half-maximal effect; % is set by controls: 0 for no effect and ±100 for the full control effect; nearly all actives have a fitted effect of over 50% in size
# HP1b chromo inh: blocks HP1-beta chromodomain binding to methylated histone tails; AID 540317; AlphaScreen HP1-beta / biotin-H3K9me3 peptide binding; Potency, µM (series often up to 114 µM), inactives show top-dose activity change, negative = inhibition, hits mostly inhibitors; P83916; 0.56% of 390,000 active; note: potency is the fitted concentration of half-maximal effect; nearly all actives have a fitted effect of over 70% in size
# Target sequence (P83916 whole entry, looked up): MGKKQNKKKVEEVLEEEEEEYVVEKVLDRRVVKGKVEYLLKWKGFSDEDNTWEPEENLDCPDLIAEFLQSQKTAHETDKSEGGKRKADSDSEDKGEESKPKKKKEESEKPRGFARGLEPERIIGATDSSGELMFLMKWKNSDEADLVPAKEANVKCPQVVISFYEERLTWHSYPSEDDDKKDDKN
#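 Compound inhibition of the preformed complex between 50 nM HP1-beta and 50 nM biotinylated H3K9me3 peptide was read by AlphaScreen. Buffer was PBS pH 7.4 with 0.01% Tween-20. Incubations ran 30 min at room temperature, with 10 ug/mL donor/acceptor beads.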
# PI5P4Ka inh: inhibitors of human PI5P4K alpha; P48426; AID 652105; max response, %; PI5P4Kalpha enzyme, ADP-Glo luminescence, 60 min; active compounds read low; 1.2% of 330,000 active; active = max response of -50% or lower; inconclusive = between -30% and -50%; inactive = -30% or higher; note: value at the top dose of about 77 µM; % is set by controls: 0 for no effect and ±100 for the full control effect
#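 Luminescence from ADP-Glo served as readout of PI5P4Kalpha activity in a qHTS format. Reaction: enzyme, substrate, compound, ATP at 5 microM final, 60 min at RT.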
# Numbers without * were called inactive; ? = inconclusive; . = not tested or not shown; [ ] = dose if it differs, or a comment. This is a sample that favours compounds with a hit; in the whole collection about 12% have one here. Unless noted, calls come from the whole dose curve; as a rule, active = well fitted curve in the direction sought with a large enough effect; inconclusive = small, poorly fitted or top-dose-only effect, or another doubt; inactive = no such curve, though single readings can be large; an effect the other way counts as inactive or inconclusive.
SMILES,G9a block,PLK1 PBD inh,BAZ2B block,JMJD2A Tudor,HP1b chromo inh,PI5P4Ka inh
O=C(Nc1cc(C(F)(F)F)ccc1-n1cncn1)c1ccc(Cl)cc1,-1%,-14%,10%,-21%,57%,1
Cc1cc(C)cc(OCCNC(=O)c2cc(S(=O)(=O)N3CCOCC3)ccc2F)c1,0%,-2%,8%,-15%,11%,3
COc1ccccc1OCC#CCn1ccnc1,3.2µM*,-28%,18µM*,5.6µM*,?,-11
Cc1ccccc1NS(=O)(=O)c1cc(C(=O)Nc2cccc([N+](=O)[O-])c2)ccc1C,-6%[59 µM],2%,-11%,?,-8%,-4
Cc1ccc(S(=O)(=O)N2CCN(CC(=O)N/N=C/c3ccc(C)o3)CC2)cc1,?,-10%,-3%,-29%,19%,-2
CCCCS(=O)(=O)/C=C\C1C2C=CC(C2)C1S(=O)(=O)CCCC (centres undefined),16%,-8%,2%,-14%,13%,3
Cc1ccc(N/N=C2\CC(=O)c3ccccc32)cc1Cl,.,.,11µM*,.,.,.
Cc1ccccc1NC(=O)CSCn1nnc2c(=O)[nH]c(Cc3ccc(F)cc3)nc21,-3%[59 µM],.,0%,-11%,22%,.
O=C1OCc2ccc([N+](=O)[O-])cc21,.,-1%,.,2%,37%,-5
Nc1ccc(Nc2nc(-c3ccncc3)cs2)cc1,40µM*,-6%,?,56µM*,-31%,.
CCOc1ccc(CN2C(=O)c3ccccc3Sc3ccc(C(=O)NCCCN4CCOCC4)cc32)cc1,-37%[59 µM],-11%,79µM*,-33%,-4%,-2
CN(C)S(=O)(=O)c1ccc(C(=O)OCC(=O)NCc2ccco2)cc1,50µM*,-26%,50µM*,-10%[11.4 µM],20%,-11
Cc1nn(C(C)c2n[nH]c(=S)n2-c2cccc(Cl)c2)c(C)c1[N+](=O)[O-] (centres undefined),3.5µM*,-11%,7%,?,1%,.
CCCC(C)C(=O)OCC(=O)Nc1ccc(Br)cc1 (centres undefined),32µM*,.,4%,.,.,.
CC(C)CCNC(=O)C1CCN(C(=O)c2cc3sccc3n2Cc2ccc(Cl)cc2)CC1,6%[59 µM],.,-21%,5%,33%,.
O=C(NCc1ccc(F)cc1)c1cc(C2CCCN(C(=O)c3ccc4c(c3)CCO4)C2)on1 (centres undefined),.,-7%,.,.,.,-1
Cc1cc(=O)n(CCCO)c(O)c1C#N,45µM*,-5%,-31%,-13%,16%,-14
COc1ccc(-c2nc(CSCC(=O)NCCCN3CCCC3=O)c(C)o2)cc1OC,-12%,21µM*,0%,-18%,6%,-4
COc1ccc(N2CCN(C(=O)c3ccc(CS(=O)(=O)c4ccc(OC)cc4)o3)CC2)cc1,40µM*,-12%,?,-26%,0%,2
CCOC(=O)NNc1ccccc1,.,-12%,-3%,-11%,4%,2
Cc1cc(C(=O)NNc2ccc(Cl)cc2)no1,.,-1%,-5%,-5%,57%,6
CC(=O)c1cnc2n(c1=O)CCS2,7%,-8%,0%,-10%,9%,-3
CCOC(=O)C1CCN(Cc2cccc(Oc3ccccc3)c2)CC1,7.1µM*,-1%,56µM*,22µM*,-19%,4
CCCN1C(=O)/C(=c2\sc3nc(=O)c(Cc4ccc(C)cc4)nn3c2=O)c2ccccc21,.,30µM*,?,?,?,-27
Cc1cc(OCCOCCNCc2ccccc2)ccc1C(C)C,10µM*,3%,?,20µM*,?,3
SMILES,G9a block,PLK1 PBD inh,BAZ2B block,JMJD2A Tudor,HP1b chromo inh,PI5P4Ka inh
CCOC(=O)N1CCN(C(=O)c2ccc3nc(N4CCC(C)CC4)sc3c2)CC1,20%[0.0925 µM],-7%,-1%,-13%,7%,7
CCOC(=O)c1[nH]cnc1C(=O)Nc1ccc(Cl)cc1,3%,-9%,-15%,-8%,34%,-9
CCCNC(=O)Nc1ccc2c(c1)OC[C@H](C)N(C(=O)C1CCCCC1)C[C@@H](C)[C@H](OC)CN(C)C2=O,.,-5%,.,.,.,-3
CS(=O)(=O)N1CCCC(C(=O)NCCCN2CCc3ccccc3C2)C1 (centres undefined),11µM*,-14%,30%,79µM*,14%,.
COc1ccc(NC(=O)c2ccc(-c3nn(C)c(=O)c4ccccc34)cc2)cc1C(N)=O,3%,-3%,-17%,-4%,24%,-10
COc1cc(-c2noc(-c3ccc(NC4CCCCC4)c([N+](=O)[O-])c3)n2)cc(OC)c1OC,?,.,0%,-23%,12%,.
COc1cccc2cc(C(=O)Oc3ccccc3)c(=O)oc12,.,-7%,?,-20%,21%,6
Cc1ccc(C(=O)Nc2ccc(N3CCN(C(=O)c4cccs4)CC3)cc2)c(Cl)c1,-12%,0%,-20%,0%,23%,-7
COc1cccc(-n2cc3c(=O)n(C)c(=O)n(C)c3c2)c1,35µM*,-7%,?,-6%,27%,-2
Cc1ccc(-c2csc3nc(SCC(=O)Nc4ccc(Cl)c(C(=O)O)c4)[nH]c(=O)c23)cc1,28µM*,?,?,-28%,0%[57 µM],-78*
O=C(O)CN1C(=O)C2C3CC(C2C1=O)C1C(c2ccc(F)cc2)c2sc(=O)[nH]c2SC31 (centres undefined),45µM*,?,2%,-13%,14%,-7
CC(C)(C)C1CCc2c(sc(NC(=O)c3ccc(Cl)cc3)c2C(=O)NCc2ccco2)C1 (centres undefined),0%[59 µM],.,4%,-7%,55%,.
Cc1ccc(C)c(NC(=O)CCN2CCN(C)CC2)c1,12%,-9%,-6%,-14%,16%,4
Cc1ccc(C(=O)N/C(=C\c2ccco2)C(=O)NCCCn2ccnc2)cc1,-8%[59 µM],-9%,7.9µM*,22µM*,20%,-2
O=S(=O)(Nc1ccc(O)c2ccccc12)c1ccc(F)cc1,.,27µM*,.,50µM*,?,-13
Cc1nn(CC(=O)NCc2cccc(F)c2)c(=O)c2cccn12,.,-2%,-13%,56µM*,?,-2
COc1ccc(N2CCN(C(=O)c3ccccc3F)CC2)c([N+](=O)[O-])c1,50µM*,8.4µM*,?,-30%[11.4 µM],?,-30
CC(=O)C1=C(O)C(=O)N(CCc2c[nH]c3ccccc23)C1c1ccccc1 (centres undefined),?,-24%,?,-36%,34%,-5
O=[N+]([O-])c1c(Nc2ccc(O)cc2)cc(Cl)c2nonc12,32µM*,1.7µM*,?,?,-16%,-24
Cc1cc(C)n2nc(CC(=O)NCc3ccc(F)cc3)nc2n1,?,27µM*,13%,71µM*,9%,2

# Screens as filed in PubChem.
